Screening results deposited in PubChem by Broad Institute.
Ecoli rRNA inh = inhibitors of bacterial rRNA selective over humanized ribosomes; AID 720706; actives 1.6% (n = 350,000); GFP signal change (wild-type ribosome), % (test concentration not listed); E. coli WT GFP vs humanized-ribosome RFP mutants, fluorescence, 24 h; stronger effect = lower value; DMSO median 0, no signal -100;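 active means significant combined selectivity score with lowered wild-type GFP, culture density cut under 30%, mutant RFP and density less affected; inactive means any of these conditions unmet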
Wnt act = activates Wnt/beta-catenin signaling in a reporter cell assay; activator, plate reader; AID 743398; activation, % at 9.35 µM; actives 1.2% (n = 300,000); in the data active means activation above about 30%, passing the limit was not always enough; inconclusive means no clear call, values can overlap the other calls;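 further: 0% = neutral control wells and 100% = positive control wells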
AF4-AF9 inh = MLL-AF4/AF9 protein interaction inhibition. P42568. AlphaScreen, biotin-AF4 peptide binding to FLAG-AF9. inhibition, % at 10 µM. actives 0.47% (n = 350,000). AID 651704;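 active means every replicate reaching a set inhibition limit, whatever the replicate mean, cut at about 25% in these data; inconclusive means mean inhibition reaches that limit but some replicates miss it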;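 further: 0% = plate neutral control median and 100% = total signal loss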
Target sequence (P42568 whole entry, looked up): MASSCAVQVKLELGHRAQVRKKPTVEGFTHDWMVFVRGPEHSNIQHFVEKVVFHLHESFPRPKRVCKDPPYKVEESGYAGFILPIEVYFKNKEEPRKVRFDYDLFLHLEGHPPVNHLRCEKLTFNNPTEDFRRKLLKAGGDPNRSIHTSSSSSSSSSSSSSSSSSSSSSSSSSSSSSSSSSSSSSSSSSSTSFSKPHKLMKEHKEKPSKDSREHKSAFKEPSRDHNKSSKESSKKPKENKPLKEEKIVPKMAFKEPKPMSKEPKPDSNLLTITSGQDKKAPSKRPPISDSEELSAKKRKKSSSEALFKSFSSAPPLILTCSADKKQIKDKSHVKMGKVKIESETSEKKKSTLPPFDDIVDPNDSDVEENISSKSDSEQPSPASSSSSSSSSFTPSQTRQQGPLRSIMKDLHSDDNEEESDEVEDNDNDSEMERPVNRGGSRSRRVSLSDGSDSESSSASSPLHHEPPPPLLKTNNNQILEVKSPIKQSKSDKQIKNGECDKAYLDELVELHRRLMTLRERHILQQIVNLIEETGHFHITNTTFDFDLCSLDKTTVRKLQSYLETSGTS
esBAF inh = blocks esBAF chromatin remodeling in mouse ES cells; actives 2% (n = 350,000); AID 602393; Bmi1-luciferase knock-in reporter, 24 h; 100% = twice the neutral-well signal; reporter increase, % at 12.5 µM; in the data active means activation above about 40%; inconclusive means no clear call, values can overlap the other calls;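 further: 0% = median of the plate's neutral control wells and 100% = double that signal; a rise in the Bmi1 reporter signal indicates esBAF inhibition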
MITF act = MITF TRPM1 promoter activation in melanoma cells. actives 0.75% (n = 300,000). SK-MEL-5 TRPM1-promoter luciferase, 24 h; % of positive control, neutral wells = 0. activation, % at 12.5 µM;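 active means mean activation of at least 80% with every replicate also reaching 80%; inconclusive means mean reaches 80% but some replicate falls short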;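 further: 0% = neutral control wells and 100% = parthenolide positive control wells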
Starred values were filed as active, the others as inactive; ? = inconclusive; . = no result given. Hits are enriched below; roughly 3.7% of the tested compounds scored in any of these assays.

SMILES	Ecoli rRNA inh	Wnt act	AF4-AF9 inh	esBAF inh	MITF act
CCc1ccc(NC(=S)Nc2ccc3cn[nH]c3c2)cc1	-21.3*	8.8	10.5	.	14.9
Cc1nc2ccccc2nc1OCc1cccc([N+](=O)[O-])c1	17.4	-0.4	-1.0	0.6	5.4
CCC(=O)Nc1ccc(N2CCCCC2)c(C(=O)Nc2ccccc2C)c1	.	.	.	-6.1	-10.1
CC(=O)C1=C(O)C(=O)N(c2ccc(Br)cn2)C1c1ccccc1[N+](=O)[O-] (stereo not drawn)	-9.9	-0.9	-1.3	6.0	-10.8
Cc1noc(C)c1NC(=O)N[C@H]1CC[C@@H](CC(=O)NCc2ccc(Cl)c(Cl)c2)O[C@@H]1CO	-1.2	.	0.7	2.8	.
C[C@@H]1CN([C@@H](C)CO)C(=O)c2cc(NC(=O)c3ccncc3)ccc2O[C@@H](C)CCCCO[C@H]1CN(C)C(=O)Nc1ccc2c(c1)OCO2	0.3	.	-5.2	6.7	.
CC(=O)c1cc2c(cc1NC(=O)c1cc(C)nn1-c1ccccc1)OCO2	13.7	-3.1	34.2*	-0.7	.
CCOC(=O)/C=C/S(=O)(=O)c1ccc(NC(C)=O)cc1	.	.	.	-25.1	-91.6
O=C(c1cc(-c2ccccc2Cl)on1)N1CCCC1	-8.7	7.9	0.4	-62.6	-7.7
Cc1cc(-c2n[nH]c(=S)n2/N=C/c2cccs2)n[nH]1	.	1.4	-6.8	.	2.8
Cc1cc2nc(/C=C/c3nc4cc(C)c(C)cc4[nH]3)[nH]c2cc1C	5.0	6.6	-4.8	5.7	5.1
Cc1csc(SCc2nc3sc4c(c3c(=O)[nH]2)CCC4)n1	.	-0.1	.	.	14.1
COc1ccc(C2CC(c3ccccc3O)=NN2c2ccccc2)cc1 (stereo not drawn)	-21.1*	3.1	-1.6	.	3.6
c1ccc(CSCc2cn3ccsc3n2)cc1	.	.	.	59.4*	84.5*
CCCC(=O)c1ccc(N2CCCC2)c(F)c1	.	48.8*	.	?	68.2
Cn1c(N)c(C(=O)COC(=O)c2cc(S(=O)(=O)N3CCCCC3)ccc2Cl)c(=O)n(C)c1=O	-26.0	-0.9	-5.6	.	3.9
CSc1ccccc1OCc1cc(C(=O)N2CCC(c3ccncc3)CC2)no1	-41.4*	-0.8	2.9	-1.4	-7.5
O=C(Nc1ccccc1Cl)N1[C@H](CO)[C@@H]2c3ccccc3NC[C@@H]21	-2.7	.	-0.8	61.0*	.
O=C(Nc1ccccc1OC(=O)c1ccc(Cl)cc1)c1ccc(Cl)cc1	.	?	1.0	65.0*	15.7
Cc1cc(=O)[nH]c(SCc2cccc3cccnc23)n1	1.8	2.5	0.8	5.4	2.7
Cc1ccc(NC(=S)NCC2CCN(C(C)c3ccccc3)C2)cc1C (stereo not drawn)	5.9	-2.0	25.1*	-4.5	-3.2
CC(C)(C)C(=O)N1CCN(c2ccc([N+](=O)[O-])c(NCC3CCCO3)c2)CC1 (stereo not drawn)	-37.6*	.	.	-3.4	1.8
OC[C@@H]1Nc2ccc(C3=CCCCC3)cc2[C@@H]2[C@H]1CCN2Cc1nccs1	3.2	.	25.2*	.	.
C[C@H](CO)N1C[C@H](C)[C@@H](CN(C)C(=O)NC2CCCC2)Oc2ncc(-c3cccnc3)cc2C1=O	3.7	.	-12.5	-4.9	.
O=C1CCC(c2ccccc2)c2ccccc21 (stereo not drawn)	1.5	51.8*	-2.7	1.7	.
SMILES	Ecoli rRNA inh	Wnt act	AF4-AF9 inh	esBAF inh	MITF act
CO[C@H]1CN(C)C(=O)c2cc(NC(C)=O)ccc2OC[C@H](C)N(C(=O)c2ccccc2F)C[C@H]1C	0.3	.	2.6	-4.3	.
COC(=O)c1ccc2c(=O)n(CC3CCCO3)c(SCC(=O)Nc3ccccc3Cl)nc2c1 (stereo not drawn)	.	.	.	50.1*	.
O=C(COc1ccc([N+](=O)[O-])cc1)NNC(=O)Nc1ccc([N+](=O)[O-])cc1	-19.0*	-0.9	-0.8	.	-7.7
C[C@@H]1CN([C@H](C)CO)C(=O)c2cc(NC(=O)CCCN(C)C)ccc2O[C@H]1CN(C)S(=O)(=O)c1cccs1	-0.5	.	0.3	-2.6	.
Cc1ccc2nc(-c3cccc(-c4cccc(Cl)c4)c3)c(NCc3ccccc3)n2c1	12.0	0.1	11.3	3.8	6.3
O=C(O)Cc1ccc(Nc2cnn(C34CC5CC(CC(CC(=O)O)(C5)C3)C4)c(=O)c2Cl)cc1	8.1	-1.4	2.2	-1.3	2.7
COc1ccc(C(=O)Nc2cc(Cl)ccc2OC(=O)c2ccc(OC)cc2)cc1	.	.	.	69.2*	64.3
N#Cc1cnc2cc(-c3ccccc3)nn2c1N	9.9	-2.1	-3.3	9.6	.
O=C(NC(C(=O)c1ccccc1)c1ccccc1)c1ccccc1 (stereo not drawn)	4.1	-2.2	?	40.7*	41.4
COc1ccc(-c2nc3cnccn3c2Nc2ccc3c(c2)OCO3)cc1	-17.9	4.5	27.7*	0.3	3.4
COc1ccc(CCN2C(=O)CSC2c2cccc([N+](=O)[O-])c2)cc1OC (stereo not drawn)	-3.4	0.9	-0.4	-0.5	0.9
CCOC(=O)c1cnc2c(cnn2C)c1NCCC(O)C(F)(F)F (stereo not drawn)	.	-0.6	.	11.2	-2.0
CCOC(=O)c1ccc2nc(Nc3nc4ccc(F)cc4s3)sc2c1	12.1	-12.3	-5.5	.	-95.3
COc1ccc(/C=C/C(=O)c2ccccc2)c(OC)c1	-1.4	61.1*	7.3	.	54.4
O=C(C[C@H]1CC[C@@H]2[C@H](COC[C@H](O)CN2Cc2ccc(F)cc2)O1)N1CCc2ccccc2C1	-5.6	.	-2.3	2.1	.
C[C@H](CO)N1C[C@H](C)[C@@H](CN(C)C)Oc2ncc(-c3cccc(C#N)c3)cc2C1=O	7.1	.	-3.0	1.8	.
Cc1nnsc1C(=O)Nc1cc(Cl)ccc1Cl	.	42.0*	.	6.8	.
O=C(CSc1nnc(-c2ccncc2)n1Cc1ccco1)OC1CCCCC1	-20.0	-2.9	-17.5	5.5	4.2
COc1nc(C)ccc1-c1noc(-c2ccncc2)n1	.	-0.1	.	19.5	97.0*
NC(=O)c1cnn(-c2cc(Oc3ccccc3)ncn2)c1N	22.6	7.9	-2.3	37.3	87.4*
CC(C)CC(=O)Nc1ccc(C(=O)COc2ccc(-c3nnco3)cc2)cc1	.	-2.0	.	-2.9	.
C[C@H]1CN([C@@H](C)CO)C(=O)c2cccc(NC(=O)c3ccc(-c4nccs4)cc3)c2O[C@@H]1CN(C)C(=O)Nc1ccc(F)cc1	0.0	.	-1.3	-1.2	.
CCOC(=O)N/N=C/C(Cl)=C/c1ccccc1	-12.2	15.9	2.4	56.0*	74.8
